Inconclusive results are not listed. Activity calls are given as the source filed them. Calls come from the whole dose curve; as a rule, active = well fitted curve in the direction sought with a large enough effect in the repeat runs; inconclusive = weak or mixed curves; inactive = no such curve, though single readings can be large; an effect the other way counts as inactive or inconclusive.
What was measured:
[1] = A CellTox Green Cytotoxicity Assay to monitor cytotoxicity in HepG2 cells - 0 hour (AID 1224882); note: nearly all actives have a fitted effect of over 35% in size
In short: (§1)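 Real-time, homogeneous cytotoxicity readout: dead-cell DNA staining by CellTox Green in HepG2 monolayers, fluorescence measured at timed intervals up to 40 h of continuous compound exposure.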

[2] = A CellTox Green Cytotoxicity Assay to monitor cytotoxicity in HepG2 cells - 32 hour (AID 1224883); note: nearly all actives have a fitted effect of over 50% in size; note: potency is the fitted concentration of half-maximal effect
In short: as §1

[3] = A CellTox Green Cytotoxicity Assay to monitor cytotoxicity in HEK293 cells - 8 hour (AID 1224884); note: nearly all actives have a fitted effect of over 35% in size
In short: (§2)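 Cytotoxicity was tracked continuously in HEK293 cells by a DNA-binding dye excluded from viable cells. Compounds were transferred in DMSO 5 h after seeding; fluorescence was recorded at intervals up to 40 h.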

[4] = qHTS RealTime-Glo MT Cell Viability Assay in HepG2 cells - 16 hour (AID 1224885); note: nearly all actives have a fitted effect of over 50% in size
In short: (§3)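 Tox21 10K library screened in qHTS format on HepG2 cells carrying RealTime-Glo reagents. Compounds were added after a 5 h preincubation, and the luminescent signal from continuous culture was measured repeatedly during 40 h treatment.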

[5] = qHTS RealTime-Glo MT Cell Viability Assay in HEK293 cells - 8 hour (AID 1224887); note: nearly all actives have a fitted effect of over 50% in size; note: potency is the fitted concentration of half-maximal effect; for activity change, negative = cytotoxicity: top concentration of the series differs between compounds
In short: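 Nonlytic bioluminescent viability monitoring. HEK293 at 600 cells/well with reagent; 5 h settle; compound transfer by pintool; plates held at 37 C and read at set time points.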

[6] = A CellTox Green Cytotoxicity Assay to monitor cytotoxicity in HEK293 cells - 16 hour (AID 1224888); note: nearly all actives have a fitted effect of over 35% in size; note: potency is the fitted concentration of half-maximal effect
In short: as §2

[7] = A CellTox Green Cytotoxicity Assay to monitor cytotoxicity in HepG2 cells - 8 hour (AID 1224890); note: nearly all actives have a fitted effect of over 45% in size; note: potency is the fitted concentration of half-maximal effect
In short: as §1

[8] = qHTS RealTime-Glo MT Cell Viability Assay in HepG2 cells - 0 hour (AID 1224889); note: nearly all actives have a fitted effect of over 50% in size
In short: as §3

[9] = qHTS RealTime-Glo MT Cell Viability Assay in HEK293 cells - 24 hour (AID 1224886); note: nearly all actives have a fitted effect of over 50% in size; note: potency is the fitted concentration of half-maximal effect; for activity change, negative = cytotoxicity: top concentration of the series differs between compounds
In short: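 Luminescence generated by NanoLuc from substrate produced by living HEK293 cells served as the viability signal. Each value reflects the reading at its stated time point during continuous 40 h compound exposure at 37 C.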
% is set by controls: 0 for no effect and ±100 for the full control effect.

Cc1cc(-c2ccc(N=Nc3cc(S(=O)(=O)O)c4ccccc4c3N)c(C)c2)ccc1N=Nc1cc(S(=O)(=O)O)c2ccccc2c1N
inactive: Potency [1] | Potency [2] | Potency [3] | Potency [4] | Potency [5] | Potency [6] | Potency [7]

C[Si](Cl)(c1ccccc1)c1ccccc1
inactive: Potency [1] | Potency [2] | Potency [3] | Potency [4] | Potency [6] | Potency [8] | Potency [7]

CC/C=C\CCCCCO
inactive: Potency [1] | Potency [3] | Potency [4] | Potency [9] | Potency [5] | Potency [6] | Potency [8] | Potency [7]

Cc1ccc(O)c(O)c1
inactive: Potency [1] | Potency [2] | Potency [8] | Potency [7]

CN(C)[C@@H](CCOc1cccc2ccccc12)c1ccccc1
inactive: Potency [1] | Potency [3] | Potency [8]

Cc1cc(C(C)(C)C)c(O)c(C)c1Cn1c(=O)n(Cc2c(C)cc(C(C)(C)C)c(O)c2C)c(=O)n(Cc2c(C)cc(C(C)(C)C)c(O)c2C)c1=O
inactive: Potency [1] | Potency [2] | Potency [3] | Potency [6] | Potency [8] | Potency [7]

CCCCCCCCCCC[C@@H](C[C@@H]1OC(=O)[C@H]1CCCCCC)OC(=O)[C@H](CC(C)C)NC=O
active: Potency [2] 16.9 µM | Potency [9] 8.49 µM
inactive: Potency [1] | Potency [3] | Potency [6] | Potency [8] | Potency [7]

CCC(COC(=O)CCS)(COC(=O)CCS)COC(=O)CCS
inactive: Potency [1] | Potency [2] | Potency [3] | Potency [9] | Potency [5] | Potency [6] | Potency [7]

C#C[C@]1(OC(C)=O)CC[C@H]2[C@@H]3CCC4=C[C@@H](OC(C)=O)CC[C@@H]4[C@H]3CC[C@@]21C
inactive: Potency [1] | Potency [2] | Potency [3] | Potency [6] | Potency [8] | Potency [7]
active: Potency [9] 21.3 µM

C=CC(=O)OCCOC(=O)C=C
inactive: Potency [1] | Potency [2] | Potency [3] | Potency [6] | Potency [8] | Potency [7]
active: Potency [9] 43.6 µM

O=C(c1ccc(O)c(O)c1)c1ccc(O)cc1O
inactive: Potency [1] | Potency [3] | Potency [4] | Potency [5] | Potency [8] | Potency [7]

Sc1nc2ccccc2s1
inactive: Potency [1] | Potency [3] | Potency [4] | Potency [9] | Potency [5] | Potency [7]

CC(C)(C)c1csc(-c2cc3cc(OCc4ccccc4CC(=O)O)ccc3o2)n1
active: Potency [2] 54.9 µM
inactive: Potency [1] | Potency [3] | Potency [8]

Cc1cc(=O)oc2cc(O)cc(O)c12
inactive: Potency [1] | Potency [2] | Potency [3] | Potency [9] | Potency [8] | Potency [7]

CCCCCCC1CCCC(=O)O1 (stereo not drawn)
inactive: Potency [1] | Potency [2] | Potency [4] | Potency [9] | Potency [6] | Potency [8] | Potency [7]

[Cu+]
inactive: Potency [1] | Potency [2] | Potency [3] | Potency [4] | Potency [5] | Potency [6] | Potency [8] | Potency [7]

CC1(C)CCC[C@]2(C)[C@H]3CCO[C@]3(C)CC[C@@H]12
inactive: Potency [1] | Potency [2] | Potency [4] | Potency [9] | Potency [5] | Potency [8] | Potency [7]

CN1CCN(Cc2cc(-c3ccc4[nH]c(=O)oc4c3)co2)[C@@H](c2ccc(F)cc2)C1
active: Potency [2] 42 µM | Potency [9] 26.5 µM
inactive: Potency [1] | Potency [6] | Potency [8] | Potency [7]

Cl[Si](Cl)(c1ccccc1)c1ccccc1
inactive: Potency [1] | Potency [2] | Potency [4] | Potency [9] | Potency [5] | Potency [8] | Potency [7]

Nc1cc(Cl)c(O)c(Cl)c1
active: Potency [5] 43.6 µM
inactive: Potency [1] | Potency [2] | Potency [3] | Potency [4] | Potency [6] | Potency [8] | Potency [7]

Cc1nc2n(c(=O)c1CCN1CCC(c3noc4cc(F)ccc34)CC1)CCCC2
active: Potency [9] 3.38 µM | Potency [5] 3.01 µM
inactive: Potency [1] | Potency [2] | Potency [3] | Potency [6] | Potency [8] | Potency [7]

CCCCN(CCCC)CC(O)c1cc(Cl)cc2c1-c1ccc(Cl)cc1/C2=C/c1ccc(Cl)cc1 (stereo not drawn)
active: Potency [2] 23.9 µM | Potency [7] 13.4 µM
inactive: Potency [1] | Potency [3] | Potency [9] | Potency [5] | Potency [6] | Potency [8]

COc1cccc(OC)c1C(=O)O
inactive: Potency [1] | Potency [2] | Potency [3] | Potency [4] | Potency [9] | Potency [7]

CCC(=O)C(=O)CC
inactive: Potency [1] | Potency [2] | Potency [3] | Potency [4] | Potency [5] | Potency [6] | Potency [8] | Potency [7]

CCOC(=O)c1ccc(C2CCC(NC[C@H](O)COc3ccc(O)c(NS(C)(=O)=O)c3)CC2)cc1 (stereo partly drawn)
active: Potency [2] 45.2 µM | Potency [9] 20.2 µM | Potency [5] 20.2 µM
inactive: Potency [1] | Potency [3] | Potency [6] | Potency [7]

CC(C)Cn1cnc2c(N)nc3ccccc3c21
inactive: cytotoxicity [1] -9.84% [at 15.8 µM] | cytotoxicity increase [2] -12% [at 15.8 µM] | cytotoxicity increase [3] 2.79% [at 15.8 µM] | activity change, negative = cytotoxic [4] 0.56% [at 15.8 µM] | activity change [6] 2.2% [at 15.8 µM, stronger effect = higher value] | cytotoxicity increase [7] -11.4% [at 15.8 µM]

CN1CCC[C@@H]1CCO[C@](C)(c1ccccc1)c1ccc(Cl)cc1
inactive: Potency [1] | Potency [3]
active: Potency [2] 21.3 µM | Potency [9] 10.7 µM | Potency [6] 23.9 µM

CCCCCC(C)OC(=O)COc1ccc(Cl)c2cccnc12 (stereo not drawn)
inactive: Potency [1] | Potency [3] | Potency [6] | Potency [8] | Potency [7]

COc1cc2nc(N3CCN(C(=O)c4ccco4)CC3)nc(N)c2cc1OC
inactive: cytotoxicity increase [3] -2.23% [at 15.8 µM] | activity change, negative = cytotoxic [4] -15.2% [at 15.8 µM] | activity change, negative = cytotoxicity [9] -15.4% [at 15.8 µM] | activity change, negative = cytotoxicity [5] -21.9% [at 15.8 µM] | activity change [6] 1.13% [at 15.8 µM, stronger effect = higher value] | activity change, negative = cytotoxicity [8] 8.34% [at 15.8 µM]
active: Potency [2] 10.4 µM

Reference: PubChem BioAssay (Tox21)
